Data reported in PubChem BioAssay.
Active and inactive are the calls of the source.

Columns and labels:
[1] = small molecules captured by biotinylated probe aFSTL3 – biochemical, small-molecule microarray, fluorescence 635/667, stem cell growth factor project, primary screen (AID 1064); conditions: higher = more signal;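 note: measures binding of the biotinylated anti-FSTL3 antibody to printed compounds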
[2] = binders from COS7 lysate, DM2A8 probe, primary screen, torsin A project, cell lysate, small-molecule microarray, fluorescence 635/667 (AID 1065); conditions: higher = more signal, COS7 lysate expressing mutant human TOR1A
[3] = small molecules captured by biotinylated probe aFGF2 – biochemical, small-molecule microarray, fluorescence 635/667, stem cell growth factor project, primary screen (AID 1067); conditions: higher = more signal;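 note: measures binding of biotinylated aFGF2 protein to printed compounds on slides; z-score merges feature fluorescence and signal-to-noise across triplicate slides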
[4] = small molecules captured by biotinylated probe aFGF10 – biochemical, small-molecule microarray, fluorescence 635/667, stem cell growth factor project, primary screen (AID 1071); conditions: higher = more signal;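 note: score merges 667 nm spot intensity and signal to noise from triplicate slides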
[5] = target: Neurogenic locus notch homolog protein 2 (Homo sapiens) (UniProt Q04721); experiment: small molecules binding Notch2 protein – biochemical, small-molecule microarray, 635 nm fluorescence, stem cell growth factors, primary screen (AID 1073); conditions: higher = more signal
[6] = target: Pro-neuregulin-1, membrane-bound isoform (Homo sapiens) (UniProt Q02297); experiment: small molecules binding neuregulin-1 protein – biochemical, small-molecule microarray, fluorescence 635/667, psychiatric disease protein project, primary screen (AID 1075); conditions: NRG1 binding, 635 nm fluorescence, higher = more signal;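 note: score combines 667 nm spot fluorescence with signal to noise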
[7] = tested on: Neuregulin-1 EGF-like domain; experiment: small molecules binding NRG1 EGF domain – biochemical, small-molecule microarray, 635 nm fluorescence, primary screen (AID 1081); conditions: higher = more signal;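 note: binding of the protein to compounds printed on small-molecule microarray slides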
[8] = FRG1 expression reporter modulators in myotubes – cell-based, C2C12 myotubes, firefly/Renilla luciferase, luminescence, FRG1 inhibition for FSHD, primary screen (AID 1084); conditions: FRG1 promoter luciferase, higher = more signal, called active from +8 up or from −8 down
[9] = small molecules captured by biotinylated probe aFST – biochemical, small-molecule microarray, fluorescence 635/667, stem cell growth factor project, primary screen (AID 1086); conditions: higher = more signal;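 note: score merges 667 nm fluorescence with signal-to-noise of each printed compound spot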
[10] = binders of probe aHhip on microarray, primary screen, stem cell growth factor project, biochemical, small-molecule microarray, fluorescence 635/667 (AID 1087); conditions: higher = more signal;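 note: score merges spot fluorescence at 667nm with spot signal to noise ratio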

Neurogenic locus notch homolog protein 2 (Homo sapiens), sequence (Q04721 whole entry, looked up, canonical isoform): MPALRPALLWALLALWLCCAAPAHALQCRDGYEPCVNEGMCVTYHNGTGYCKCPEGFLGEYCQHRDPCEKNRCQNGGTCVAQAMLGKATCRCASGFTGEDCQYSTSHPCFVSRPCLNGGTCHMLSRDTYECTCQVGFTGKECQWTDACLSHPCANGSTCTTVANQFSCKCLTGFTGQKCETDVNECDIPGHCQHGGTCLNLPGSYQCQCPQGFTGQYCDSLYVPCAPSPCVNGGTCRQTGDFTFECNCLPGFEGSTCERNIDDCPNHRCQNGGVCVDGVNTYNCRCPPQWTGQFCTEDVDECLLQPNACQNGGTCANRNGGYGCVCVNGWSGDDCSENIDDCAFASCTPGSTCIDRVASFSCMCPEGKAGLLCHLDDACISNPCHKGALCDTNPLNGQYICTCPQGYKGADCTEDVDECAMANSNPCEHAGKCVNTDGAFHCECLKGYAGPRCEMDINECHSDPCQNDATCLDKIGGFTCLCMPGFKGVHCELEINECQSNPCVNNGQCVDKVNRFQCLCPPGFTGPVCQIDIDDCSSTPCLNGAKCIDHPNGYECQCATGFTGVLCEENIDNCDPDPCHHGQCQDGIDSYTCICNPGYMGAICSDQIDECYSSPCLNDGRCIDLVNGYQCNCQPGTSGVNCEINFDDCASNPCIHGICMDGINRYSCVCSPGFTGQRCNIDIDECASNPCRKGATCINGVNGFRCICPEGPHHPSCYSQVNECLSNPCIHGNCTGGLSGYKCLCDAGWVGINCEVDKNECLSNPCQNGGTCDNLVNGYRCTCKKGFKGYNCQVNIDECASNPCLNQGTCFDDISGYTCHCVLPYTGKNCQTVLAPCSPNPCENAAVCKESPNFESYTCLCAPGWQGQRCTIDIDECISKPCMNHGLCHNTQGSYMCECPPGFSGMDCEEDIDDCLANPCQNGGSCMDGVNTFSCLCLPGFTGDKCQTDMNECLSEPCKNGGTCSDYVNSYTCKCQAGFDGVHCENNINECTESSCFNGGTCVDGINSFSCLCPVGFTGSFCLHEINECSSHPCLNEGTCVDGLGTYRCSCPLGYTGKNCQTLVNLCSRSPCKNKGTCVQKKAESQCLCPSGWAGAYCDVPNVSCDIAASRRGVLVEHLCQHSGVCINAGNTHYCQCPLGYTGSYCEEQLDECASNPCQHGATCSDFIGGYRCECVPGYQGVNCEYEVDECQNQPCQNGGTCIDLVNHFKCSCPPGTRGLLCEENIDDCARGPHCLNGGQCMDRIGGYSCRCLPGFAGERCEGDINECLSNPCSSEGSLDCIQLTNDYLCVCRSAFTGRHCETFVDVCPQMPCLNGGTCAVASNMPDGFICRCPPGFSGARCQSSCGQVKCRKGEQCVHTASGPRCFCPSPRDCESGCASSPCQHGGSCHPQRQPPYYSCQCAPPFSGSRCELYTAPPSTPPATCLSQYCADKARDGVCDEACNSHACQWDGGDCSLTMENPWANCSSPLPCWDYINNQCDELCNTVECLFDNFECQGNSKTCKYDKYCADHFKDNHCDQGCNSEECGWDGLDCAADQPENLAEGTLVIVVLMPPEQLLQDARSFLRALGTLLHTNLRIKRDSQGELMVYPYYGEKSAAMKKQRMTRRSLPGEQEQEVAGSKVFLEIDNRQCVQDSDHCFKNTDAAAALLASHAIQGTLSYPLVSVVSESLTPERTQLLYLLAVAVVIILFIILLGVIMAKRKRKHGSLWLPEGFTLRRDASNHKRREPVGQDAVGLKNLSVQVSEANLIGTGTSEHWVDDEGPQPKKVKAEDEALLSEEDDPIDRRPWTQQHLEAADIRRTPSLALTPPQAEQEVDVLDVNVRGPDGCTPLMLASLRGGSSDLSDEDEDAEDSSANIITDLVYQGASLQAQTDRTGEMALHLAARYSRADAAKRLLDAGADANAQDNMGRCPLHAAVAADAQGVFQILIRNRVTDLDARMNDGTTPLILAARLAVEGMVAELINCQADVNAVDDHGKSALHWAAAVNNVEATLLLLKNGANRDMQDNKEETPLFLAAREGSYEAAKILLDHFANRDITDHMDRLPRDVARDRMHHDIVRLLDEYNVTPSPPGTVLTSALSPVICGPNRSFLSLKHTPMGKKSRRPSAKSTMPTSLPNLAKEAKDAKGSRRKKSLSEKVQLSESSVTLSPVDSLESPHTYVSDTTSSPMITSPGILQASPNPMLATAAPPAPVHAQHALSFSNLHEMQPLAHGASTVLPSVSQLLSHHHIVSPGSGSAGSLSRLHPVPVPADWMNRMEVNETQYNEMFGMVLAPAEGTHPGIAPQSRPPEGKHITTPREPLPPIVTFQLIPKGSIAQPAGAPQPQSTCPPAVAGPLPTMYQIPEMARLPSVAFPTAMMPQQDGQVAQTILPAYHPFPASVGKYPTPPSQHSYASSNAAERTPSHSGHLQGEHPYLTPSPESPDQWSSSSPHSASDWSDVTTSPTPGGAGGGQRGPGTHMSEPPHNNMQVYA
Pro-neuregulin-1, membrane-bound isoform (Homo sapiens), sequence (Q02297 whole entry, looked up, the tested form may be a part, canonical isoform): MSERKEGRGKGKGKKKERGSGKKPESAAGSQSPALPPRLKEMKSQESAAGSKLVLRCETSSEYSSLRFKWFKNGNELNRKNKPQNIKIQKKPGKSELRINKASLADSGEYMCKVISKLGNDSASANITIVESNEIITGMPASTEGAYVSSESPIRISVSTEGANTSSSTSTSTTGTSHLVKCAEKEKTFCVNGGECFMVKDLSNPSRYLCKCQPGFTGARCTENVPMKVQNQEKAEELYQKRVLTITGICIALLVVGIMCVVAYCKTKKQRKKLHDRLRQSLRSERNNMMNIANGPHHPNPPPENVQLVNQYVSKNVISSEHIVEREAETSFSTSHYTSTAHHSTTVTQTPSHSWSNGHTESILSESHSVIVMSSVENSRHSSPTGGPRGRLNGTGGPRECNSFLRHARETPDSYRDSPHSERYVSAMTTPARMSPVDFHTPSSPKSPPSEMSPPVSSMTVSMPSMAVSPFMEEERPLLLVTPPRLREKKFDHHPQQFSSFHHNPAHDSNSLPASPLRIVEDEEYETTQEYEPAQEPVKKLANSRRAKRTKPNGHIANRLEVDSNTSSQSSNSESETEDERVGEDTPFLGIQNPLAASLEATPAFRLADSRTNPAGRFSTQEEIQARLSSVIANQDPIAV

Row | SMILES | composite z-score [1] | composite z-score [2] | composite z-score [3] | composite z-score [4] | composite z-score [5] | composite z-score [6] | composite z-score [7] | z-score [8] | composite z-score [9] | composite z-score [10]
1 | COc1ccc(CCNC(=O)[C@@]2(C)c3ccccc3C(=O)N(C(C)C)[C@H]2c2ccc(CO)cc2)cc1 | -0.182 | 0.39 | 0.0376 | 0.4 | 0.246 | 0.693 | 1.3 | -0.262 (inactive) | 0.933 | -0.394
2 | O=C(NCCN1CCOCC1)[C@@H]1c2ccccc2C(=O)N(C2CCCCC2)[C@H]1c1ccc(CO)cc1 | 0.64 | -0.324 | -0.0616 | -0.413 | -0.194 | 0.96 | 0.872 | -0.658 (inactive) | 0.106 | -0.271
3 | CO[C@H]1O[C@H](CO)[C@@H](OC(=O)Nc2ccc(C(F)(F)F)cc2)[C@H](OC(=O)Nc2ccc3c(c2)OCO3)[C@@H]1OC(=O)Nc1ccc2c(c1)OCO2 | -0.139 | 1.62 | 0.0666 | 1.22 | 1.51 | 1.76 | 1.29 | 3.93 (inactive) | -0.0167 | 0.124
4 | CN1C(=O)C2C=CC(C(O)c3ccccc3)N(N(c3ccccc3)c3ccccc3)C2C1=O (stereo not given) | -0.034 | 0.287 | 0.0561 | 0.332 | 0.924 | 0.647 | 0.553 | 0.815 (inactive) | 0.474 | 0.245
5 | C=C(CCCC)/C(=C/C[C@@H](OC(=O)c1ccncc1)c1ccc(OCCO)cc1)c1cc(C(=O)OC)ccc1OC | -0.356 | 0.807 | -0.129 | 0.63 | -0.0009 | 0.382 | 1.01 | 5.07 (inactive) | -0.0132 | -0.217
6 | C[C@@]1([C@@H](NC(=O)c2ccc(-c3ccccc3)cc2)c2ccc(Cl)cc2)C[C@H]1C1CCCCC1 | 0.512 | 0.903 | 0.276 | 0.473 | 1.43 | 1.86 | 0.883 | -0.203 (inactive) | 0.893 | 0.133
7 | O=C1[C@@]23C=C(Br)[C@H](C[C@@H]2CCOC3)[C@@]12CO2 | -0.655 | 0.113 | -0.103 | 0.283 | 0.306 | -0.213 | -0.1 | -0.413 (inactive) | -0.0444 | 0.0373
8 | Cc1ccccc1C(O)C1C=CC2C(=O)N(c3ccccc3)C(=O)C2N1Nc1ccc(C(C)C)cc1 (stereo not given) | -0.0476 | -0.0455 | 0.0536 | 0.82 | 1.5 | 1.27 | 0.592 | -0.729 (inactive) | 1.41 | 0.142
9 | O=C1NC(=O)C2C1C=CC(C(O)c1cc(C(F)(F)F)cc(C(F)(F)F)c1)N2Nc1ccccn1 (stereo not given) | -0.119 | 0.134 | -0.0524 | 0.121 | 0.312 | 0.969 | 1.03 | 0.589 (inactive) | 0.138 | -0.0726
10 | COC(=O)[C@@]1(Cc2ccc(OC)cc2)[C@H]2c3cc(C(=O)N4CCCC4)n(Cc4ccc(C)c(F)c4F)c3C[C@H]2CN1C(=O)c1ccccc1 | 0.77 | -0.5 | 0.176 | 0.78 | 1.77 | 1.65 | 1.31 | 0.352 (inactive) | 1.78 | 2.12
11 | COc1ccc(-c2cc3c(c(-c4ccc(Oc5ccccc5)cc4)n2)[Si](C(C)C)(C(C)C)OC3)cn1 | -0.264 | -0.65 | -0.163 | 0.0106 | 0.358 | -0.264 | -0.502 | -0.211 (inactive) | 0.406 | -0.0994
12 | COCCOC(=O)N1C(=O)[C@@]2(c3ccccc31)[C@H](c1ccccc1OCCO)N1[C@H](c3ccccc3)[C@H](c3ccccc3)OC(=O)[C@H]1[C@@H]2C(=O)N1CCN(c2ncccn2)CC1 | 0.0686 | 1.07 | -0.0629 | 0.0228 | 0.598 | 1.38 | 1.18 | -2.05 (inactive) | 0.152 | -0.0672
13 | COC(=O)C(CC#Cc1ccc2c(c1)[C@]1(C(=O)N2)[C@H](c2ccc(OCCO)cc2)N2[C@H](c3ccccc3)[C@H](c3ccccc3)OC(=O)[C@H]2[C@@H]1C(=O)N1CCc2cc(OC)c(OC)cc2C1)C(=O)OC | 0.931 | 0.802 | 0.119 | 1.05 | 1.42 | 1.07 | 1.25 | 2.24 (inactive) | 1.6 | 0.876
14 | [N-]=[N+]=Nc1ccccc1[C@@H]1OC(c2ccc(OCCCO)cc2)=N[C@]1(Cc1ccccc1)C(=O)N1CCOCC1 | 0.324 | 0.0788 | 0.14 | 0.781 | 1.55 | 1.26 | 1.2 | -1.5 (inactive) | 0.802 | 0.0053
15 | C=CCNC(=O)[C@@H]1[C@H]2C(=O)O[C@H](c3ccccc3)[C@H](c3ccccc3)N2[C@H](c2ccc(O)cc2)[C@@]12C(=O)N(C(=O)OCCOC)c1ccc(C#CCNC(N)=O)cc12 | 0.2 | 0.383 | 0.0793 | 0.714 | 0.211 | 1.22 | 0.955 | -0.989 (inactive) | 1.15 | -0.311
16 | O=C1C[C@@](C(=O)NC2CC2)(c2ccc([N+](=O)[O-])cc2)[C@@H](c2ccc(CO)cc2I)N1C1CCCCC1 | -0.407 | 0.722 | 0.0043 | 0.496 | 0.677 | 1.04 | 1.34 | -0.165 (inactive) | 0.419 | 0.075
17 | C=CCOC(=O)[C@@H]1[C@H]2C(=O)O[C@H](c3ccccc3)[C@H](c3ccccc3)N2[C@H](c2ccc(OCCOC(=O)[C@H]3C[C@H]4C(=O)N5CCC[C@H]5C(=O)N4[C@H]3c3ccc(O)cc3)cc2)[C@@]12C(=O)Nc1ccc(I)cc12 | -0.493 | 0.942 | -0.0958 | 0.59 | 0.929 | 0.782 | 1.24 | -0.627 (inactive) | -0.0364 | -0.34
18 | C=CC[C@@]12N=C(c3ccc(OCCCO)cc3)O[C@@H]1c1ccccc1N(C)C2=O | 0.463 | 0.233 | 0.128 | 0.638 | 0.8 | 1.38 | 1.31 | 1.72 (inactive) | 0.593 | 0.0972
19 | C=C(C)[C@@H]1CC=C(C(O)C2C=CC3C(=O)N(C)C(=O)C3N2Nc2ccccc2)CC1 (stereo not given in full) | 0.301 | 0.122 | -0.0216 | 0.394 | 1.27 | 0.624 | 0.928 | 0.283 (inactive) | 0.577 | 0.176
20 | COc1ccccc1CN1C(=O)c2ccccc2[C@@H](C(=O)NC2CC2)[C@@H]1c1ccc(CO)cc1 | 0.11 | 0.293 | 0.0233 | 0.986 | 1.48 | 1.12 | 1.29 | -3.17 (inactive) | 0.592 | 0.075
21 | COC(=O)[C@@]1(Cc2ccc(OC)cc2)[C@@H]2C(=CC(=O)[C@H]2CC(=O)C(=O)N2CCCC2)CN1C(=O)c1ccccc1 | 0.156 | -0.601 | -0.0124 | 0.224 | 1.6 | 1.02 | 1.25 | 2.91 (inactive) | 1.1 | 1.41
